Test results published in PubChem BioAssay (NCATS).
Values joined by “and” are separate entries in the source; they are usually repeats but may differ in a detail not shown here. Identical values can stand only once. Results filed as inconclusive are left out. Active and inactive are the calls of the source. Unless noted, the call rests on the fitted dose curve; in most records, active means well fitted curve in the direction sought with a large enough effect; inconclusive means small, poorly fitted or top-dose-only effect, or another doubt; inactive means no such curve, though single readings can be large; an effect the other way counts as inactive or inconclusive.

Tests used:
[1] = Cell Viability - N2a (AID 540); conditions: N2a mouse neuroblastoma cell viability; activity change, negative = cytotoxicity: at 92.2 µM (top of the series);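 further: plate controls were DMSO alone for no effect and tamoxifen control for full effect; nearly all actives have a fitted effect of over 45% in size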
How it was run: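 CellTiter-Glo ATP luminescence, read 20 min after reagent at room temperature, reported viability following 40 h compound treatment at 37 °C. N2a mouse neuroblastoma cells seeded 1500/well; Hill equation gave AC50.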

[2] = Cellular Toxicity (caspase-3) Jurkat (AID 655); conditions: Jurkat caspase-3 activation, luminescence, DMSO = 0%, tamoxifen = 100%; at 92.2 µM (top of the series);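 further: cells exposed to compound for 16 h at 37 °C before reading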
How it was run: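 qHTS in human Jurkat T-cell leukemia line: 16 hr compound treatment at 37 °C, caspase-3/7 activity measured by Caspase-Glo luminescence. AC50 derived from Hill equation.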

[3] = Cellular Toxicity (caspase-3) SHSY5Y (AID 657)
How it was run: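 Readout: caspase-cleaved peptide-aminoluciferin substrate driving luciferase light in SH-SY5Y neuroblastoma cells after 16 h treatment. Response normalized to DMSO and 10 uM staurosporine controls.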

[4] = Cellular Toxicity (caspase-3) H-4-II-E (AID 663); conditions: Potency: caspase-3 activation; further: potency means the concentration at half of the fitted maximal effect;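 on caspase-3 activation: cells exposed to compound for 16 hr before readout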
How it was run: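 Caspase 3/7 activation measured by luminescent aminoluciferin substrate cleavage after 16 hr compound treatment of H-4-II-E cells in complete medium. Increase normalized between DMSO (basal) and 100 uM tamoxifen (100%); Hill-equation AC50 from concentration-response.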

[5] = Cell Viability - LYMP2-001 (AID 921);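 further: 0% = DMSO only and full inhibition = tetraoctylammonium bromide control wells; nearly all actives have a fitted effect of over 70% in size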
How it was run: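 A lymphoblastoid cell line of human origin was treated with library compounds across a concentration series for 24 hours, and viable cell number was estimated from ATP-driven luciferase light output. Hill modeling gave AC50.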

[6] = MultiTox-Fluor Cytotoxicity Assay - LYMP1-001 - Dead Cells (AID 946);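 further: 0% = DMSO and 100% = tetraoctylammonium bromide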
How it was run: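 AC50 from Hill fit of concentration-response; data normalized to DMSO (basal) and 15 uM tetraoctylammonium bromide (100%). LYMP1-001 lymphoblastoid cells, 2500/well, 16 hr compound at 37 C; dead-cell protease fluorescence, Ex/Em 485/520.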

[7] = MultiTox-Fluor Cytotoxicity Assay - LYMP1-001 - Live Cells (AID 947);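 further: 0% = DMSO only and full inhibition = tetraoctylammonium bromide control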
[8] = MultiTox-Fluor Cytotoxicity Assay - LYMP1-002 - Live Cells (AID 955); further: on the % scale 0 is the no-effect control and ±100 the full control effect
How it was run: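 After 16 h compound exposure at 37 C, live LYMP1-002 lymphoblastoid cells (2500/well) were quantified by cleavage of cell-permeant GF-AFC substrate, read at 405/510 nm after 60 min. Concentration-response fitted with Hill equation for AC50.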

[9] = MultiTox-Fluor Cytotoxicity Assay - LYMP1-003 - Dead Cells (AID 961);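 further: 0% = DMSO and 100% = tetraoctylammonium bromide; nearly all actives have a fitted effect of over 70% in size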
How it was run: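 Human lymphoblastoid LYMP1-003 cells (2500/well) were treated with compounds for 16 hr at 37 C in complete medium. Dead-cell protease release was read by bis-AAF-R110 fluorescence (Ex/Em 485/520). AC50 came from Hill fits, normalized to DMSO and 15 uM tetraoctylammonium bromide.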

[10] = Cell Viability - LYMP1-003 - Assay at 24 hr (AID 963);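 further: plate controls were DMSO only for no effect and tetraoctylammonium bromide positive control for full effect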
How it was run: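 Concentration-response qHTS: ATP loss measured by CellTiter-Glo luminescence after 24 h compound exposure at 37 C. Cells were LYMP1-003 human lymphoblastoid, 2500 per well. AC50 derived via standard Hill equation modeling.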

[11] = Cell Viability - LYMP2-015 (AID 971);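 further: 0% = DMSO only and full effect = 92 µM tetraoctylammonium bromide; nearly all actives have a fitted effect of over 55% in size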
How it was run: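 Cytotoxicity readout: decrease in intracellular ATP (CellTiter-Glo luminescence) in 2500 LYMP2-015 lymphoblastoid cells/well after 24 h compound exposure at 37 C. Concentration-response data fitted with the standard Hill equation to give AC50.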

[12] = Cell Viability - LYMP2-002 (AID 977);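 further: plate controls were DMSO only for no effect and 92 µM tetraoctylammonium bromide for full effect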
How it was run: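 Human lymphoblastoid cells (2500/well) in complete medium were preincubated 5 hr at 37 C, then exposed to compounds for 24 hr at 37 C. Intracellular ATP was read by CellTiter-Glo luminescence; AC50 came from Hill-equation concentration-response fits.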

[13] = Cell Viability - LYMP2-016 (AID 984); further: on the % scale 0 is the no-effect control and ±100 the full control effect; nearly all actives have a fitted effect of over 55% in size
How it was run: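 Concentration-dependent ATP depletion measured in LYMP2-016 lymphoblastoid cells, 24 h, 37 C; luciferase-based luminescent detection; Hill-equation AC50.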

[14] = qHTS assay for small molecule antagonists of retinoid X receptor alpha signaling (AID 588546); conditions: HEK293T RXRa-UAS-bla, beta-lactamase ratio, antagonist mode; measured here: W530 green channel, cytotoxicity proxy;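 further: cells stimulated with 9-cis-retinoic acid as agonist; on the % scale 0 is the no-effect control and ±100 the full control effect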
How it was run: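 Beta-lactamase reporter inhibition, read as CCF4 fluorescence ratio (ex 405, em 460/530 nm) after 2 h at RT. HEK293T UAS-bla cells, 2500/well, were stimulated with 9-cis-RA at 500 or 100 nM final alongside test compound for 18 h at 37 C.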

[15] = target: Tumor necrosis factor (Homo sapiens) (UniProt P01375); test: qHTS assay to identify small molecules that stimulate Tumor Necrosis Factor-alpha (TNF-alpha) secretion (AID 651757; active means well fitted curve in the direction sought with a large enough effect in the signal ratio; the % refers to the signal ratio; further: 0% is about no effect)
Tumor necrosis factor (Homo sapiens), sequence (P01375 whole entry, looked up): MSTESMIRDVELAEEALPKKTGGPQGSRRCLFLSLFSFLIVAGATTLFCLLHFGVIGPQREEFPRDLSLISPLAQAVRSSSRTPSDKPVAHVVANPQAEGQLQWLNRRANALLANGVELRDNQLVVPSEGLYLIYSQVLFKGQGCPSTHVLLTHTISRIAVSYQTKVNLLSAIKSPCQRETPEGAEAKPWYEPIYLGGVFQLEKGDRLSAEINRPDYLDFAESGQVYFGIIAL
How it was run: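 Secreted TNF-alpha quantified by TR-FRET sandwich of two labeled anti-TNF-alpha antibodies, incubated 3 hr at room temperature. Preceded by 17 hr, 37 C compound treatment of THP-1 cells at 3000 cells/well.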

[16] = qHTS assay for environmental chemicals that activate the Aryl hydrocarbon Receptor (AhR) signaling pathway (AID 651777); conditions: 1A2-DRE human hepatoma cells, luciferase, 24 h; activation: stronger effect = higher value; further: % of control where 0% means no effect; nearly all actives have a fitted effect of over 15% in size
How it was run: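 Human hepatoma 1A2-DRE cells stably carrying a DRE/CYP1A2 promoter–luciferase reporter, 1,200 cells/well, exposed to compound 24 hr at 37 C. Luciferase read by One-Glo luminescence after 30 min at room temperature; increased signal marks AhR activation.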

[17] = qHTS assay for small molecule antagonists of the retinoid-related orphan receptor gamma (ROR-gamma) signaling pathway - cell viability counter screen (AID 720652; active means well fitted curve in the direction sought with a large enough effect in the repeat runs; an effect the other way counts as inactive or inconclusive;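 further: CHO reporter cells with doxycycline-induced ROR-gamma expression; compound exposure lasted 16 hr before ATP read; on the % scale 0 is the no-effect control and ±100 the full control effect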)
How it was run: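 Cytotoxicity counter screen: intracellular ATP (CellTiter-Glo luminescence) measured in the doxycycline-induced CHO RORE-luciferase reporter line after 16 hr compound exposure at 37 C, 5% CO2.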

[18] = qHTS assay for cell viability of HEK293 cells (AID 743288); conditions: ATP luminescence (CellTiter-Glo), 18 h; max response: stronger effect = lower value; further: nearly all actives have a fitted effect of over 50% in size; further: potency means the concentration at half of the fitted maximal effect; on max response: on the % scale 0 is the no-effect control and ±100 the full control effect
How it was run: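 HEK293, 18 h, 37 C, ATP luminescence. Cells at 2,000/well were allowed at least 5 h to settle before dosing; CellTiter-Glo developed 30 min at RT.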

[19] = qHTS assay for cell viability of the p53RE-bla HCT-116 cell line (AID 743292); further: on the % scale 0 is the no-effect control and ±100 the full control effect; nearly all actives have a fitted effect of over 55% in size
How it was run: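 CellSensor p53RE-bla HCT-116 cells (4,000/well) pre-incubated 5 h at 37 C, then exposed to compounds in DMSO for 16 h at 37 C. Viability read as ATP content by CellTiter-Glo luminescence after 30 min at room temperature.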

[20] = Cell Viability - LYMP2-005 (AID 967); further: potency means the concentration at half of the fitted maximal effect
How it was run: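 Luciferase-based ATP quantitation served as the viability measure in human lymphoblastoid LYMP2-005 cells exposed to test compounds for 24 h at 37 C in complete culture medium. Potency (AC50) was obtained by fitting concentration-response curves with the Hill equation.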

CCCCCCCCO
inactive: activity change, negative = cytotoxicity [1] -10.6% | caspase-3 activation [2] -0.397% | outcome [3] | Potency [4] | Potency [5] | Potency [6] | Potency [7] | Potency [8] | Potency [9] | Potency [10] | Potency [11] | Potency [12] | Potency [13] | outcome [15] | activation [16] -0.529% and -1.53% and 2.03% | Potency [17] | max response [18] 3.94% and -5.81% and -6.7% | Potency [19]
-5.18% and -18.2% and -19.2%: max response [14]

C=CCOC(=O)c1ccccc1C(=O)OCC=C
-4.9% and -9.66%: max response [14]
inactive: activity change, negative = cytotoxicity [1] -8.09% | caspase-3 activation [2] -1.58% | outcome [3] | Potency [4] | Potency [5] | Potency [6] | Potency [7] | Potency [8] | Potency [9] | Potency [10] | Potency [20] | Potency [11] | Potency [12] | Potency [13] | outcome [15] | activation [16] -0.581% and 2.86% | Potency [17] | max response [18] 7.73% and -19.3% | Potency [19]

O=[N+]([O-])c1cccc(Cl)c1Cl
inactive: activity change, negative = cytotoxicity [1] -3.99% | caspase-3 activation [2] 1.08% | outcome [3] | Potency [4] | Potency [5] | Potency [6] | Potency [7] | Potency [8] | Potency [9] | Potency [10] | Potency [20] | Potency [11] | Potency [12] | Potency [13] | outcome [15] | activation [16] 0.0517% and -0.399% | Potency [17] | max response [18] -3.06% and -4.76% | Potency [19]
3.16% and 3%: max response [14]

Cc1c(N=C=O)cccc1N=C=O
-2.03% and -4.55%: max response [14]
inactive: activity change, negative = cytotoxicity [1] -2.52% | caspase-3 activation [2] -0.0166% | outcome [3] | Potency [4] | Potency [5] | Potency [6] | Potency [7] | Potency [8] | Potency [9] | Potency [10] | Potency [20] | Potency [11] | Potency [12] | Potency [13] | outcome [15] | activation [16] 3.08% and 0.198% | Potency [17] | max response [18] 8.57% and -7.81% | Potency [19]

COC(=O)c1ccc(C=O)cc1
inactive: activity change, negative = cytotoxicity [1] -4.37% | caspase-3 activation [2] 13.7% | outcome [3] | Potency [4] | Potency [5] | Potency [6] | Potency [7] | Potency [8] | Potency [9] | Potency [10] | Potency [20] | Potency [11] | Potency [12] | Potency [13] | outcome [15] | activation [16] 1.65% and -0.822% | Potency [17] | max response [18] -15.6% and -6.77% | Potency [19]
-1.3% and -26.3%: max response [14]

NC1=NC(S)C2N=CN=C2N1 (stereo not given)
4.34%: max response [14]
active: Potency [4] 2.51 µM | Potency [20] 12.6 µM | Potency [18] 2.82 µM
inactive: outcome [3] | activation [16] -2.51%

CCCN(CCC)C(=O)SCC
-11.5% and -6.21%: max response [14]
inactive: activity change, negative = cytotoxicity [1] -0.642% | caspase-3 activation [2] 2.52% | outcome [3] | Potency [4] | Potency [5] | Potency [6] | Potency [7] | Potency [8] | Potency [9] | Potency [10] | Potency [20] | Potency [11] | Potency [12] | Potency [13] | outcome [15] | activation [16] 0.446% and -0.849% | Potency [17] | max response [18] -7.69% and -8.5% | Potency [19]

Clc1cc(Cl)c(Cl)cc1Cl
-13.2% and -12.3%: max response [14]
inactive: activity change, negative = cytotoxicity [1] 2.22% | caspase-3 activation [2] 2.8% | outcome [3] | Potency [4] | Potency [5] | Potency [6] | Potency [7] | Potency [8] | Potency [9] | Potency [10] | Potency [20] | Potency [11] | Potency [12] | Potency [13] | outcome [15] | activation [16] -0.0961% and 4.29% | Potency [17] | max response [18] 3.48% and -4.31% | Potency [19]

CC(C)=CCCC(C)CCO (stereo not given)
inactive: activity change, negative = cytotoxicity [1] -9.36% | caspase-3 activation [2] 2.37% | outcome [3] | Potency [4] | Potency [5] | Potency [6] | Potency [7] | Potency [8] | Potency [9] | Potency [10] | Potency [20] | Potency [11] | Potency [12] | Potency [13] | outcome [15] | activation [16] -0.0827% and -0.667% | Potency [17] | max response [18] 0.805% and -8.34% | Potency [19]
-7.35% and -8.91%: max response [14]

Nc1ccc(S(=O)(=O)O)cc1
inactive: activity change, negative = cytotoxicity [1] -1.94% | caspase-3 activation [2] 0.897% | outcome [3] | Potency [4] | Potency [5] | Potency [6] | Potency [7] | Potency [8] | Potency [9] | Potency [10] | Potency [20] | Potency [11] | Potency [12] | Potency [13] | outcome [15] | activation [16] -0.977% and -1% | Potency [17] | max response [18] -3.43% and 3.86% | Potency [19]
-0.278%: max response [14]
